According to the supplement of paper PMC7366291:
Where a name gives a salt, the structure may show the parent alone. ± gives the standard deviation or the standard deviation of the averaged measurements.

Legend:
Settings in all cases: 25 µM; exposure: 24-48 hpf
[1] = tested on: Danio rerio Tg(wt1b:EGFP) embryo, pronephros; test: glomerular separation, fold change vs DMSO control; higher = glomeruli further apart (abnormal)
In short: (§1)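 Distances and angles describing the pronephros were computed by a Fiji macro from 16 reference points set manually on maximum projections of dorsal images. These images came from dechorionated Tg(wt1b:EGFP) zebrafish embryos held in agarose-filled 96-well plates after exposure to 25 μM compound in 0.5% DMSO, in HEPES-buffered E3 with 0.003% PTU, from 24 to 48 hpf at 28.5°C. Any value more than 2 SD from the feature mean was excluded. Features are stated as fold change relative to the mean of same-day DMSO-treated embryos.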

[2] = tested on: Danio rerio Tg(wt1b:EGFP) embryo, pronephros; test: glomerular width (mean of left and right), fold change vs DMSO control; higher = wider glomerulus
In short: as §1

[3] = tested on: Danio rerio Tg(wt1b:EGFP) embryo, pronephros; test: fraction of imaged embryos annotated as normal kidney; higher = less nephrotoxic; extreme values may be limits of the assay
In short: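 From 24 to 48 hpf at 28.5°C, dechorionated Tg(wt1b:EGFP) zebrafish embryos in 12-well plates were kept in 5 mM HEPES-buffered E3 with 0.003% PTU, 0.5% DMSO and 25 μM compound. Pronephroi were imaged by widefield fluorescence at 470 nm and judged by eye from maximum projections. Reported is the proportion of embryos per treatment in the normal-kidney category.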

[4] = tested on: Danio rerio Tg(wt1b:EGFP) embryo, pronephros; test: pronephric angle neck segment to proximal convoluted tubule (mean of left and right), fold change vs DMSO control; higher = larger pronephric angle
In short: as §1

SMILES: CCCCC1C(=O)N(c2ccccc2)N(c2ccc(O)cc2)C1=O (stereo unspecified) [Oxyphenbutazone]
- glomerular separation [1]: 1.27 ± 0.44
- glomerular width [2]: 0.983 ± 0.027
- fraction of imaged embryos annotated as normal kidney [3]: 1
- pronephric angle neck segment [4]: 0.998 ± 0.06

SMILES: CC(=O)[C@H]1CC[C@H]2[C@@H]3C=CC4=CC(=O)CC[C@@]4(C)[C@@H]3CC[C@]12C [Dydrogesterone]
- glomerular separation [1]: 1.29 ± 0.6
- glomerular width [2]: 1.04 ± 0.02
- fraction of imaged embryos annotated as normal kidney [3]: 0.833
- pronephric angle neck segment [4]: 0.973 ± 0.012

SMILES: NS(=O)(=O)c1cc2c(cc1Cl)N=C(CSCc1ccccc1)NS2(=O)=O [Benzthiazide]
- glomerular separation [1]: 0.917 ± 0.25
- glomerular width [2]: 0.919 ± 0.05
- fraction of imaged embryos annotated as normal kidney [3]: 0.917
- pronephric angle neck segment [4]: 0.965 ± 0.028

SMILES: C[N+]1(C)CCC(OC(=O)C(O)(c2ccccc2)C2CCCC2)C1 (stereo unspecified) [Glycopyrrolate]
- glomerular separation [1]: 1.14 ± 0.48
- glomerular width [2]: 1.02 ± 0.055
- fraction of imaged embryos annotated as normal kidney [3]: 0.583
- pronephric angle neck segment [4]: 1.06 ± 0.028

SMILES: CC(=O)CC(c1ccc([N+](=O)[O-])cc1)c1c(O)c2ccccc2oc1=O (stereo unspecified) [Acenocoumarol]
- glomerular separation [1]: 0.834 ± 0.45
- glomerular width [2]: 0.94618 ± 0.00069
- fraction of imaged embryos annotated as normal kidney [3]: 0.8
- pronephric angle neck segment [4]: 1.07 ± 0.076

SMILES: Nc1nc(=O)n([C@@H]2CS[C@H](CO)O2)cc1F [(-)-Emtricitabine]
- glomerular separation [1]: 1.08 ± 0.4
- glomerular width [2]: 1.06 ± 0.019
- fraction of imaged embryos annotated as normal kidney [3]: 0.917
- pronephric angle neck segment [4]: 0.999 ± 0.073

SMILES: O=C(NCCNCC(O)COc1ccc(O)cc1)N1CCOCC1 (stereo unspecified) [Xamoterol hemifumarate]
- glomerular separation [1]: 1.01 ± 0.28
- glomerular width [2]: 0.983 ± 0.011
- fraction of imaged embryos annotated as normal kidney [3]: 1
- pronephric angle neck segment [4]: 0.98 ± 0.045

SMILES: CCCCc1nc(Cl)c(CO)n1Cc1ccc(-c2ccccc2-c2nnn[nH]2)cc1 [Losartan]
- glomerular separation [1]: 0.969 ± 0.39
- glomerular width [2]: 0.9444 ± 0.0062
- fraction of imaged embryos annotated as normal kidney [3]: 0.75
- pronephric angle neck segment [4]: 1.04 ± 0.044

SMILES: Cc1ccc(S(=O)(=O)NC(=O)NN2CC3CCCC3C2)cc1 (stereo unspecified) [Gliclazide]
- glomerular separation [1]: 0.87 ± 0.46
- glomerular width [2]: 1.05 ± 0.021
- fraction of imaged embryos annotated as normal kidney [3]: 0.917
- pronephric angle neck segment [4]: 0.982 ± 0.011

SMILES: CCCCc1cc2ccccc2c(OCCN(C)C)n1 [Dimethisoquin hydrochloride]
- glomerular separation [1]: 0.777 ± 0.2
- glomerular width [2]: 0.942 ± 0.065
- fraction of imaged embryos annotated as normal kidney [3]: 0.917
- pronephric angle neck segment [4]: 0.9905 ± 0.004

SMILES: CCCOc1ccccc1-c1nc2[nH]nnc2c(=O)[nH]1 [Zaprinast]
- glomerular separation [1]: 1.56 ± 0.95
- glomerular width [2]: 0.99 ± 0.074
- fraction of imaged embryos annotated as normal kidney [3]: 0.727
- pronephric angle neck segment [4]: 1.08 ± 0.12

SMILES: Nc1nc(O)c2ncn(CCC(CO)CO)c2n1 [Penciclovir]
- glomerular separation [1]: 0.817 ± 0.31
- glomerular width [2]: 1.01 ± 0.019
- fraction of imaged embryos annotated as normal kidney [3]: 0.917
- pronephric angle neck segment [4]: 0.964 ± 0.05

SMILES: CN(C)CCCN1c2ccccc2Sc2ccccc21 [Promazine hydrochloride]
- glomerular separation [1]: 1.25 ± 0.35
- glomerular width [2]: 1.044 ± 0.0041
- fraction of imaged embryos annotated as normal kidney [3]: 0.75
- pronephric angle neck segment [4]: 0.962 ± 0.047

SMILES: CN1CCC(=C2c3ccccc3CCc3cccnc32)CC1 [Azatadine maleate]
- glomerular separation [1]: 1.11 ± 0.32
- glomerular width [2]: 0.9513 ± 0.00027
- fraction of imaged embryos annotated as normal kidney [3]: 1
- pronephric angle neck segment [4]: 0.99 ± 0.037

SMILES: CCCCOc1cc(C(=O)NCCN(CC)CC)c2ccccc2n1 [Dibucaine]
- glomerular separation [1]: 1.35 ± 0.37
- glomerular width [2]: 0.996 ± 0.044
- fraction of imaged embryos annotated as normal kidney [3]: 0.917
- pronephric angle neck segment [4]: 1.007 ± 0.0089

SMILES: CO[C@H]1/C=C/O[C@@]2(C)Oc3c(C)c(O)c4c(O)c(c5c(nc6cc(C)ccn65)c4c3C2=O)NC(=O)/C(C)=C\C=C\[C@H](C)[C@H](O)[C@@H](C)[C@@H](O)[C@@H](C)[C@H](OC(C)=O)[C@@H]1C [Rifaximin]
- glomerular separation [1]: 0.666 ± 0.16
- glomerular width [2]: 1.06 ± 0.019
- fraction of imaged embryos annotated as normal kidney [3]: 0.833
- pronephric angle neck segment [4]: 0.984 ± 0.022

SMILES: CCOC(=O)[C@@](C)(N)Cc1ccc(O)c(O)c1 [Methyldopate hydrochloride]
- glomerular separation [1]: 1.28 ± 0.62
- glomerular width [2]: 0.9116 ± 0.0027
- fraction of imaged embryos annotated as normal kidney [3]: 0.667
- pronephric angle neck segment [4]: 1.014 ± 0.0011

SMILES: Cc1cccc(CN2CCN(C(c3ccccc3)c3ccc(Cl)cc3)CC2)c1 (stereo unspecified) [Meclozine dihydrochloride]
- glomerular separation [1]: 1.25 ± 0.33
- glomerular width [2]: 0.93 ± 0.015
- fraction of imaged embryos annotated as normal kidney [3]: 0.417
- pronephric angle neck segment [4]: 1.03 ± 0.073

SMILES: CCOC(=O)[N-]c1c[n+](N2CCOCC2)no1 [Molsidomine]
- glomerular separation [1]: 0.9 ± 0.41
- glomerular width [2]: 0.9963 ± 0.0028
- fraction of imaged embryos annotated as normal kidney [3]: 0.833
- pronephric angle neck segment [4]: 0.982 ± 0.013

SMILES: CC1=Nc2ccc(Cl)cc2S(=O)(=O)N1 [Diazoxide]
- glomerular separation [1]: 0.743 ± 0.26
- glomerular width [2]: 1.03 ± 0.029
- fraction of imaged embryos annotated as normal kidney [3]: 0.833
- pronephric angle neck segment [4]: 0.942 ± 0.035

SMILES: Cc1cc(=O)oc2cc(O)ccc12 [Hymecromone]
- glomerular separation [1]: 0.837 ± 0.36
- glomerular width [2]: 1 ± 0.013
- fraction of imaged embryos annotated as normal kidney [3]: 0.909
- pronephric angle neck segment [4]: 0.98 ± 0.01

SMILES: CNC(C)CCC=C(C)C (stereo unspecified) [Isometheptene mucate]
- glomerular separation [1]: 0.941 ± 0.26
- glomerular width [2]: 0.958 ± 0.039
- fraction of imaged embryos annotated as normal kidney [3]: 0.917
- pronephric angle neck segment [4]: 0.977 ± 0.024

SMILES: CCCC1C(=O)N2C(N(C)C)=Nc3ccc(C)cc3N2C1=O (stereo unspecified) [Azapropazone]
- glomerular separation [1]: 1.16 ± 0.34
- glomerular width [2]: 0.984 ± 0.022
- fraction of imaged embryos annotated as normal kidney [3]: 0.917
- pronephric angle neck segment [4]: 1.018 ± 0.0029

SMILES: COc1ccc(C(=O)c2ccccc2O)c(O)c1 [Dioxybenzone]
- glomerular separation [1]: 2.57 ± 1.9
- glomerular width [2]: 0.84 ± 0.044
- fraction of imaged embryos annotated as normal kidney [3]: 0.417
- pronephric angle neck segment [4]: 1.09 ± 0.018

SMILES: CC(=O)c1ccc2c(c1)N(CCCN(C)C)c1ccccc1S2 [Acetopromazine maleate salt]
- glomerular separation [1]: 0.953 ± 0.23
- glomerular width [2]: 0.924 ± 0.071
- fraction of imaged embryos annotated as normal kidney [3]: 1
- pronephric angle neck segment [4]: 0.969 ± 0.02

SMILES: C=C[C@H]1CN2CC[C@H]1C[C@@H]2[C@@H](O)c1ccnc2ccc(OC)cc12 [Quinidine hydrochloride monohydrate]
- glomerular separation [1]: 0.962 ± 0.19
- glomerular width [2]: 1.13 ± 0.084
- fraction of imaged embryos annotated as normal kidney [3]: 0.75
- pronephric angle neck segment [4]: 1.01 ± 0.016

SMILES: O=C1NCN(c2ccccc2)C12CCN(CCCC(c1ccc(F)cc1)c1ccc(F)cc1)CC2 [Fluspirilen]
- glomerular separation [1]: 2.89 ± 1.3
- glomerular width [2]: 0.687 ± 0.11
- fraction of imaged embryos annotated as normal kidney [3]: 0.333
- pronephric angle neck segment [4]: 1.028 ± 0.0059

SMILES: CCCc1cc(=O)[nH]c(=S)[nH]1 [Propylthiouracil]
- glomerular separation [1]: 0.81 ± 0.17
- glomerular width [2]: 1.058 ± 0.0069
- fraction of imaged embryos annotated as normal kidney [3]: 1
- pronephric angle neck segment [4]: 1.02 ± 0.044

SMILES: N=C(N)NS(=O)(=O)c1ccc(N)cc1 [Sulfaguanidine]
- glomerular separation [1]: 1.04 ± 0.35
- glomerular width [2]: 0.979 ± 0.034
- fraction of imaged embryos annotated as normal kidney [3]: 0.833
- pronephric angle neck segment [4]: 1.02 ± 0.036
